Sm TGR inh: qHTS Assay for the Inhibitors of Schistosoma Mansoni Peroxiredoxins | AID 485364, 2010 | hit rate 3% among 360,000 | Schistosoma mansoni thioredoxin glutathione reductase (TGR), Q962Y6 | Potency, µM (doses to about 114 µM), hits mostly inhibitors | purified TGR, DTNB reduction, TNB absorbance 405 nm; note: nearly all actives have a fitted effect of over 60% in size
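TGR 20 nM + NADPH 100 uM (dispensed conc.), cpd preinc 15 min RT; start with NADPH (500 uM addition) then DTNB (15 mM addition). Kinetic TNB absorbance, 405 nm filter. Four-parameter Hill fit across titration.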
TbPYK inhibitor: qHTS of Trypanosoma Brucei Inhibitors; pyruvate kinase (Trypanosoma brucei), Q57TT1; TbPYK enzyme, Kinase-Glo Plus ATP luminescence, 45 min; Potency, µM (highest dose often 76.8 µM), hits mostly inhibitors; hit rate 0.12% among 410,000; AID 624173, 2012; note: nearly all actives have a fitted effect of over 50% in size
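Luminescent Kinase-Glo Plus end-point after 45 min room-temperature reaction of T. brucei pyruvate kinase started with 130 uM ADP (final). Buffer TEA 50 mM pH 7.2 with KCl, MgCl2, BSA, Tween-20; titration-based qHTS with fitted concentration-effect curves.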
LmPK inhibitor: qHTS Assay for Inhibitors of Leishmania Mexicana Pyruvate Kinase (LmPK) | purified LmPK, Kinase-Glo ATP luminescence, 1 h | Potency, µM (titrated, usually from 57.5 µM), usual class: inhibitors | hit rate 0.37% among 290,000 | AID 1721, 2009
Target sequence (Q27686 whole entry, looked up): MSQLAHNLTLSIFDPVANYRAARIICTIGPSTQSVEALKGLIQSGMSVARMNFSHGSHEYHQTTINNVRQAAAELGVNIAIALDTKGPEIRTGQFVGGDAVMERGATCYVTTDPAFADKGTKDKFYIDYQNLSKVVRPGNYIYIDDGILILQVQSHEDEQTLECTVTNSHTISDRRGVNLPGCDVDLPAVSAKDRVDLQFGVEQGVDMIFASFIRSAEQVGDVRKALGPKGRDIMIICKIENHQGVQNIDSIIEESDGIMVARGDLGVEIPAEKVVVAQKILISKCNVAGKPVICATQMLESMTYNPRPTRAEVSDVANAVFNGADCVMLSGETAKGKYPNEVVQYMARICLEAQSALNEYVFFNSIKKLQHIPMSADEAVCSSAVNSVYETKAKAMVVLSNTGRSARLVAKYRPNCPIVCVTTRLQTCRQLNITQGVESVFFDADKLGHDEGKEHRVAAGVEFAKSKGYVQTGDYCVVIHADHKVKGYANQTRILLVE
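Purified LmPK (0.1 nM) with 0.5 mM PEP and 0.1 mM ADP in imidazole buffer pH 7.2 with MgCl2/KCl, 1 h at room temperature. ATP formed was read by luciferase luminescence and normalized to no-enzyme and uninhibited controls.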
NS1 inh: qHTS Assay for Inhibitors of Influenza NS1 Protein Function | Potency, µM (titrated, usually from 46.1 µM) | hit rate 0.4% among 270,000 | AID 2326, 2010; calls by dose curve; note: actives are rising curves; nearly all actives have a fitted effect of over 50% in size
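Growth recovery, yeast-based: influenza A NS1 expressed in S. cerevisiae causes slow growth, and suppressors are detected by OD600. The parent strain without NS1 is used as positive control.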
SARS PLP yeast: qHTS of Yeast-based Assay for SARS-CoV PLP; S. cerevisiae expressing SARS-CoV PLpro, growth rescue; AID 485353, 2010; hit rate 0.19% among 330,000; Potency, µM (series often up to 32.9 µM), hits mostly activators; calls by dose curve; note: nearly all actives have a fitted effect of over 55% in size
RE007 growth inh: qHTS Assay for Inhibitors of the HIV-1 protein Vpr. S. pombe RE007 Vpr strain, BacTiter-Glo ATP luminescence, 24 h. Potency, µM (series often up to 92.2 µM), most hits filed as inhibitors. hit rate 0.21% among 360,000. AID 651644, 2012; active = well fitted falling curve with a large enough effect; inconclusive = small, poorly fitted or top-dose-only effect; inactive = no such curve, though single readings can be large or run the other way; note: nearly all actives have a fitted effect of over 50% in size
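Fission yeast RE007 carrying one integrated HIV-1 vpr copy, seeded at OD 0.01 in PMG+AL medium with 23 nL pinned compound. Grown 24 h at 30 degrees; viability read by BacTiter-Glo luminescence after 5 min.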
Of the large screens only hits and unclear results are named; the others gave an inactive call. Shown are actives, neighbours in structure and some others; about 3.3% of the full set was active somewhere. Unless noted, calls come from the whole dose curve; as a rule, active = well fitted curve in the direction sought with a large enough effect; inconclusive = small, poorly fitted or top-dose-only effect, or another doubt; inactive = no such curve, though single readings can be large; an effect the other way counts as inactive or inconclusive.

c1cc2c(cc1C1CCCCC1)c1c3n2CCN=C3CCC1	Sm TGR inh 7.9µM
CCC1S/C(=N/N=C/c2ccco2)N(Cc2ccccc2C)C1=O (stereo unspecified)	Sm TGR inh 39.8µM
CC(C)S(=O)(=O)c1oc(-c2ccc(F)cc2)nc1S(=O)(=O)c1ccccc1	Sm TGR inh 0.89µM (no result: LmPK inhibitor, NS1 inh, SARS PLP yeast, RE007 growth inh)
COCCCn1c(SCC(=O)NC2CCCC2)nnc1-c1ccco1	Sm TGR inh 40µM
Cc1nn(CCC(=O)Nc2cc(F)ccc2F)c(=O)c2nn(-c3ccccc3)c(C)c12	none (no result: LmPK inhibitor, NS1 inh, SARS PLP yeast, RE007 growth inh)
CCOC(=O)c1ccc(NC(=O)CC2Sc3ncnn3C2=O)cc1 (stereo unspecified)	Sm TGR inh 1.6µM, RE007 growth inh 32µM
Cc1ccc(/C=C2\C(=O)NC(=O)N(CCc3ccc(F)cc3)C2=O)s1	Sm TGR inh inconclusive (no result: NS1 inh)
Cc1ccc(S(=O)(=O)c2c(N)n(Cc3ccco3)c3nc4ccccc4nc23)cc1	Sm TGR inh inconclusive
Cc1ccc(C)n1-c1sccc1C(=O)O	Sm TGR inh 39.8µM, NS1 inh inconclusive, RE007 growth inh inconclusive
O=C1C2C3C=CC(CC3)C2C(=O)N1c1ccccc1[N+](=O)[O-] (stereo unspecified)	Sm TGR inh 18µM (no result: NS1 inh)
CCOC(=O)c1sc2nc3n(c(=O)c2c1C)CCCCC3	none
Cn1c(CNC(=O)C2CCCCC2)cc2ccccc21	none
CCOC(=O)CNC(=O)c1sc(NC(=O)c2ccccc2F)nc1C	LmPK inhibitor 13µM
Cc1cc(O)c(-c2cc(C(=O)Nc3sc4c(c3C(=O)NCc3ccco3)CCC4)[nH]n2)cc1C	NS1 inh inconclusive
CCOc1cc(CN2CCSCC2)ccc1O	Sm TGR inh 40µM
O=C(CSc1nnc(-c2ccncc2)n1Cc1ccco1)c1ccc(Cl)cc1	Sm TGR inh 0.89µM
COc1ccc(N2C(=O)[C@H]3[C@@H](C2=O)C2c4ccccc4C=NN2[C@H]3C(=O)C(C)(C)C)cc1 (stereo partly specified)	none
Cc1ccccc1CN1CCN(CC(=O)NCc2ccco2)C1=O	Sm TGR inh 39.8µM
Cc1ccc2oc3c(c(=O)c2c1)C(c1ccc(OCC(N)=O)cc1)N(Cc1ccc2c(c1)OCO2)C3=O (stereo unspecified)	none (no result: LmPK inhibitor, NS1 inh, SARS PLP yeast, RE007 growth inh)
CCCC1(C(=O)OC)NC(c2ccco2)C2C(=O)N(c3ccc(C)cc3)C(=O)C21 (stereo unspecified)	none
CCc1ccc(NC(=O)C(=O)NCCc2sc(-c3ccc(C)cc3)nc2C)cc1	none (no result: LmPK inhibitor, NS1 inh, SARS PLP yeast, RE007 growth inh)
Cc1ccc(-c2ccc(/C=C3\SC(N4CCOCC4)=NC3=O)o2)cc1	Sm TGR inh inconclusive (no result: NS1 inh)
O=C(CCNc1ccc(F)cc1)c1cc2ccccc2o1	Sm TGR inh 0.316µM, RE007 growth inh inconclusive (no result: NS1 inh)
O=[N+]([O-])c1ccc(Sc2ccccc2Cl)nc1	Sm TGR inh inconclusive
CN(O)/C=C/C(=O)c1ccc(Br)cc1	Sm TGR inh 8.9µM (no result: NS1 inh)
CCC1(C)N=C(c2ccc3c(c2)OCO3)CC(c2ccccc2O)N1 (stereo unspecified)	Sm TGR inh inconclusive, LmPK inhibitor 10µM
C#CCOCCOCCOCCNc1nc(N2CCOCC2)nc(N2CCN(C(=O)CCCCCCCCCCNC(=O)[C@H](CO)n3cc(CCCCCN)nn3)CC2)n1	none (no result: LmPK inhibitor, NS1 inh)
C=C(C)CN(CC)C(=O)CC1C(=O)NCCN1CC(C)(C)C (stereo unspecified)	Sm TGR inh 39.8µM
CCOc1cc(/C=C2/C(=O)ON=C2C)cc(Br)c1O	none (no result: RE007 growth inh)
Cc1cccc(NC(=O)CCN2CCN(c3ccccc3F)CC2)c1	none (no result: LmPK inhibitor, NS1 inh, SARS PLP yeast, RE007 growth inh)
CN(C)S(=O)(=O)c1cccc(NC(=S)NNC(=O)c2cc3ccccc3cc2O)c1	SARS PLP yeast 4.5µM (no result: LmPK inhibitor, NS1 inh)
O=C(CCc1nnc(C2CCCCC2)o1)N1CCN(C2CCCCC2)CC1	Sm TGR inh 56.2µM
Cc1nn(C)c2c1c(-c1ccccc1)cc(=O)n2CC(=O)NC(C)c1ccccc1 (stereo unspecified)	none (no result: LmPK inhibitor, NS1 inh, SARS PLP yeast, RE007 growth inh)
Cc1nc2ccc(S(=O)(=O)CCC(=O)Nc3ccc(F)cc3C)cc2s1	none (no result: LmPK inhibitor, NS1 inh, SARS PLP yeast, RE007 growth inh)
CCCCCC(O)(CCN1CCCCC1)c1ccc(OCC)cc1 (stereo unspecified)	Sm TGR inh 1µM (no result: NS1 inh)
CC(C)S(=O)(=O)c1oc(-c2cccs2)nc1S(=O)(=O)c1ccc(F)cc1	Sm TGR inh 0.89µM (no result: LmPK inhibitor, NS1 inh, SARS PLP yeast, RE007 growth inh)
